LEDGF integ inh: blocks HIV-1 LEDGF/p75-dependent DNA integration | TR-FRET IN-LEDGF/p75 DNA integration, Eu/Cy5 | inhibition, % at 3.7 µM | actives 0.64% (n = 370,000);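 active = inhibition above the screen-wide mean plus 3 SD, cut at about 13% in these data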;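 also: signal is the Cy5 over europium emission ratio at 671 and 618 nm; 0% = plate median of compound wells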
MBD2 DNA inh: MBD2-methylated oligo binding inhibition | TR-FRET, MBD2 binding to methylated oligonucleotide | inhibition, % at 4.4 µM | actives 0.31% (n = 370,000) | AID 686964; in the data active = inhibition above about 13%
Target sequence (Q9UBB5 whole entry, looked up): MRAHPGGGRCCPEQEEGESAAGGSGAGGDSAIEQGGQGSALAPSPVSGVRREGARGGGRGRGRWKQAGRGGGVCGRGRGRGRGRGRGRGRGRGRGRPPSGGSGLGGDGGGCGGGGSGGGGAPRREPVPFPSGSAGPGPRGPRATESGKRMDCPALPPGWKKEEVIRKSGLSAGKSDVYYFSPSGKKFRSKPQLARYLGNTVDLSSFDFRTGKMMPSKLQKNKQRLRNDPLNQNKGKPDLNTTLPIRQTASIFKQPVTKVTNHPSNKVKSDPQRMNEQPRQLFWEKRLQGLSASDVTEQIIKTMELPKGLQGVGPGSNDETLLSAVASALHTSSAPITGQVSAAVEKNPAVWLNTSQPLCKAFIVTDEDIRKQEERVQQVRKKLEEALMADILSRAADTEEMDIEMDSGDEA
PG9 Ab binder: PG9 antibody binding by small molecule | inhibition, % at 6.7 µM | TR-FRET gp120-PG9 antibody binding | actives 0.43% (n = 360,000); in the data active = inhibition above about 8.5%
UHRF1 MBD2 ctr: UHRF1 methyl-DNA binding inhibition; inhibition, % at 4.4 µM; Q96T88; UHRF1 binding to methylated oligo, TR-FRET; actives 0.75% (n = 370,000); in the data active = inhibition above about 21%;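 also: UHRF1 SRA domain binding a hemimethylated CpG hairpin DNA probe; 0% = median of test compound wells and 100% = reference inhibitor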
rCAG binder-1: binds r(CAG) RNA repeats. r(CAG) RNA repeat, TO-PRO-1 dye displacement fluorescence. inhibition, % at 3 µM. actives 1.3% (n = 370,000);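 active = inhibition above the plate cutoff, the mean of all test compounds on that plate plus 3 SD, cut at about 35% in these data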;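 also: 0% = DMSO alone and 100% = 100 µM mitoxantrone as full dye displacement; higher means more dye released from RNA so lower well fluorescence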
DNMT1 block: inhibitors of human DNMT1. AID 588458. P26358. inhibition (reported as % activation of signal), % at 10 µM. actives 0.83% (n = 360,000). DNMT1 molecular beacon, Hinp1I cleavage, fluorescence; in the data active = inhibition above about 50%
rCAG bind conf: r(CAG) RNA repeat binding, confirmation; inhibition, % at 3 µM; actives 70% (n = 4,300); AID 652065; TO-PRO-1 dye displacement fluorescence; shares compounds with rCAG binder-1;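 active = inhibition above a per-plate cutoff, the mean inhibition of sample wells plus 3 SD, cut at about 35% in these data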;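 also: loss of TO-PRO-1 fluorescence as compound displaces dye from 1x1 AA loop RNA; 0% = DMSO only wells and 100% = 100 µM mitoxantrone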
dCAG dye counter: counter-screen for rCAG RNA binders: DNA CAG dye complex inhibitors. AID 652068. inhibition, % at 3 µM. shares compounds with rCAG binder-1. d(CAG) DNA oligo TO-PRO-1 dye displacement, fluorescence. actives 94% (n = 4,300);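 active = inhibition above its plate's cutoff, the mean test-well inhibition plus 3 SD, cut at about 4.8% in these data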;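 also: 0% = DNA dye mix with DMSO and 100% = 100 µM mitoxantrone; hits displace the dye from DNA and so lower well fluorescence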
dCAG dye DR: DNA CAG dye complex inhibition, dose response counter-screen | shares compounds with rCAG binder-1 | IC50, µM | actives 20% (n = 250) | DNA CAG/GTC duplex TO-PRO-1 dye displacement fluorescence; in the data active = IC50 below about 10 µM
dCAG TOPRO ctr: DNA CAG dye complex inhibition, late stage dose response; shares compounds with rCAG binder-1; d(CAG) DNA duplex TO-PRO-1 dye displacement, fluorescence; IC50, µM; AID 720649; actives 80% (n = 30)
rCAG binder-2: r(CAG) repeat RNA binding, TO-PRO-1 displacement; shares compounds with rCAG binder-1; r(CAG) RNA TO-PRO-1 dye displacement, fluorescence; IC50, µM; actives 100% (n = 30); AID 720651
* hit, by the source's call; i = inactive; x = no result shown. Most compounds without a hit are left out; they make up all but 3.5% or so of the library. Unless noted, no rule for the calls is given here.

SMILES	LEDGF integ inh	MBD2 DNA inh	PG9 Ab binder	UHRF1 MBD2 ctr	rCAG binder-1	DNMT1 block	rCAG bind conf	dCAG dye counter	others
O=C(Nc1ccc(S(=O)(=O)Nc2nccs2)cc1)c1cccc(N2C(=O)c3ccccc3C2=O)c1	-1	8	2	5	69*	3	58*	23*
O=C(OCC(=O)N1CCCc2ccccc21)c1ccccc1OC(F)F	2	-4	-1	-2	5	1	x	x
COc1ccc(/C=C2\SC(=S)N(C(Cc3ccccc3)C(=O)O)C2=O)cc1 (configuration not stated)	3	-5	-2	-11	65*	3	71*	34*	dCAG dye DR=i
CC1=C(C(=O)N(C(C)C)C(C)C)CC(CC(=O)NCc2cccc3ccccc23)C(=O)N1Cc1ccccc1 (configuration not stated)	-5	-7	0	0	1	-8	x	x
CN(Cc1ccc(F)cc1)S(=O)(=O)c1nnc(NC(=O)c2ccccc2)s1	-1	2	-1	-1	42*	2	43*	11*
COc1ccc(Nc2nc(-c3ccccc3O)nc3ccccc23)cc1	0	0	0	-4	38*	-4	21	6.9*
COc1cc(/C=N\NC(=O)C2COc3ccccc3O2)cc(OC)c1O (configuration not stated)	-5	1	-3	0	-2	0	x	x
Cc1cccc(-n2ccc(=O)c(C(=O)Nc3ccc(S(=O)(=O)Nc4nccs4)cc3)n2)c1	-2	-1	0	-1	65*	-1	14	6.0*
COc1ccc(Cn2cc(CN3CC(N(C)C)CS3(=O)=O)nn2)cc1 (configuration not stated)	2	-6	-1	-1	-2	x	x	x
CCOC(=O)[C@]12CCCCC/C=C\1N(Cc1ccc(OC)cc1)C(=O)[C@H]2CC(=O)NCc1cccc(C(F)(F)F)c1	-2	-5	x	-1	2	x	x	x
COC(=O)[C@H](CO)NS(=O)(=O)c1ccc(C)cc1	5	0	0	1	1	5	x	x
COc1ccc(CN(C)CC(=O)Nc2cccc(S(=O)(=O)N(C)c3ccccc3)c2)c(OC)c1	-6	4	0	0	4	-8	x	x
Cc1ccc(C)c(-c2cc(C(=O)NNC(=S)NCC(C)C)c3ccccc3n2)c1	-13	0	-2	-6	45*	-3	67*	24*	dCAG dye DR=>30
O=C(COc1ccccc1)NCCSCc1ccccc1Cl	4	-5	-3	-2	-5	2	x	x
CC(=O)N1C(=O)/C(=C2\SC(=S)N(NS(=O)(=O)c3ccc(C)cc3)C2=O)c2ccccc21	-1	2	-2	17	15	4	x	x
O=C1C(Cl)=C(NCCc2ccccc2)C(=O)c2ccccc21	7	-18	-1	-17	3	47	x	x
O=C(NN=Cc1ccc2c(c1)OCO2)NN=Cc1ccc2c(c1)OCO2	4	-7	0	-2	1	-5	x	x
COc1cc(C2Nc3cccc4cccc(c34)N2)ccc1O	-1	3	-3	-3	53*	-39	48*	26*
CC1(C)Cc2nc3sc4c(=O)n(CC(N)=O)cnc4c3cc2CO1	-1	4	-1	-3	2	-4	x	x
COC(=O)c1sc(SC)c(S(=O)(=O)C(C)C)c1N/N=C(\C#N)C(=O)c1ccccc1	0	-4	1	0	52*	-1	71*	22*	dCAG dye DR=4.3*
O=C(O)COc1ccccc1/C=N/NC(=O)COc1ccc(-c2ccccc2)cc1	-2	-1	1	-1	66*	0	64*	22*
Cc1ccc([C@H]2C(C(=O)O)=CC[C@@H](c3ccc(C)cc3)N2S(=O)(=O)c2ccccc2C)cc1	2	4	-2	1	75*	8	62*	27*
CCOC(=O)NC(=S)Nc1cccc(NC(=S)NC(=O)OCC)c1	-4	-1	-2	0	0	1	x	x
COc1ccccc1NS(=O)(=O)c1cccc(-n2c(O)c(C=Nc3ccccc3C(=O)O)c3ccccc3c2=O)c1	-2	-5	1	-2	91*	-2	91*	73*
COc1cccc(Cn2cnc(-c3ccccc3OC)c2C2CC2)c1	11	-1	-1	-1	1	x	x	x
SMILES	LEDGF integ inh	MBD2 DNA inh	PG9 Ab binder	UHRF1 MBD2 ctr	rCAG binder-1	DNMT1 block	rCAG bind conf	dCAG dye counter	others
COC(=O)[C@]12CCCCC=C1N(CCc1ccc(OC)c(OC)c1)C(=O)[C@H](CC(=O)NCCc1ccccc1OC)C2	1	-4	-1	-3	1	x	x	x
O=C(Nc1ccccc1)c1cc(C2CCCCN2C(=O)c2ccc3c(c2)CCO3)on1 (configuration not stated)	6	0	0	0	1	-3	x	x
O=C1CS(=O)(=O)N(Cc2cccc(F)c2)c2ccc(Br)cc21	-1	2	-1	-1	52*	-30	27	14*
COc1ccc(C(=O)Nc2ccc(S(=O)(=O)Nc3onc(C)c3C)cc2)c(OC)c1	2	7	0	1	41*	1	20	4
CN(C)C(=O)CN1CCN(Cc2nc(CC3CC3)no2)CC1	-1	1	-1	-1	2	2	x	x
O=C(NC(=S)Nc1ccc(S(=O)(=O)Nc2nccs2)cc1)c1ccc(Br)o1	0	3	-2	-1	47*	2	33	12*
